aDG glyco act – activators of alpha-DG glycosylation, primary screen, uHTS, Pro5-aDG cells, AlphaScreen | actives 0.22% (n = 360,000) | AID 624168, 2012 | alpha-DG glycosylation AlphaScreen (IIH6); 0% Pro5, 100% B10-LARGE cell signal | activation, % at 10 µM;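 active = activation of at least 8% versus controls, or a plate z-score of at least 8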;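 note: Pro5 are CHO cells carrying HIG-tagged alpha-DG that lacks glycosylation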
TWEAK-Fn14 inh – inhibitors of TWEAK-Fn14 signaling, primary screen, luciferase reporter cells, uHTS | inhibition, % at 10 µM | TWEAK-stimulated Fn14 reporter cells, luciferase luminescence, 8 h | actives 2% (n = 360,000); in the data active = inhibition above about 50%
LMP1 NFkB inh – EBV LMP1-driven NF-kappaB luciferase reporter inhibitors, primary screen, cell-based, luminescence, single point; LMP1-induced NF-kappaB luciferase reporter cells; inhibition, % at 12.5 µM; actives 0.69% (n = 350,000); in the data active = inhibition above about 41%
TROY NFkB inh – inhibitors of TROY-driven NF-kB signaling, primary screen, Q293 LMP1-TROYcd cells, NF-kB luciferase, uHTS; Q293 LMP1-TROYcd NF-kB luciferase reporter, 4 h; inhibition, % at 10 µM; actives 0.98% (n = 360,000); AID 1347056, 2019;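 active = compounds whose plate-normalised and pattern-corrected inhibition of the luciferase reporter signal at the single screening dose is 50% or more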
LGR2 inh – inhibitors of bursicon-induced LGR2 CRE-luciferase signal, primary screen, cell-based, HEK293, CRE-luciferase reporter, bursicon stimulation. Drosophila bursicon receptor LGR2 (rickets). bursicon-stimulated, 4 h. inhibition, % at 9.99 µM. actives 0.35% (n = 380,000). AID 720647, 2013;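 active = drop in luminescence signal, shown as inhibition above about 50% in the replicate tests, limit read from the data, passing the limit was not always enough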;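 note: agonist challenge used bursicon conditioned medium at about half maximal strength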
HSP90 refold inh – HSP90 inhibitors, primary screen, cell lysate, luminescence; inhibition, % at 5.6 µM; actives 0.91% (n = 290,000); Rabbit reticulocyte lysate, luciferase refolding luminescence, 3 h;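 active = inhibition above the screen-wide mean plus 3 SD, computed separately per campaign, cut at about 16% in these data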;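 note: inhibitors lower the luminescence because luciferase stays unfolded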
Hits are given with their value. Hits are enriched below; roughly 2.6% of the tested compounds scored in any of these assays.

How did Cc1ccc2nc(-c3ccc(NC(=O)CSc4nccc(=O)[nH]4)cc3)sc2c1 do in these assays?
aDG glyco act: inactive; TWEAK-Fn14 inh: inactive; LMP1 NFkB inh: inactive; TROY NFkB inh: 51; LGR2 inh: inactive; HSP90 refold inh: inactive

Results for C[C@@H]1CN([C@@H](C)CO)C(=O)c2cc(-c3ccncc3)cnc2O[C@@H]1CN(C)C(=O)C1CC1 ?
LGR2 inh: inactive

What do the screens show for `O=c1cc(/C=C/c2ccccc2)oc2c1ccc1ccccc12`?
aDG glyco act: inactive; TWEAK-Fn14 inh: 64; LMP1 NFkB inh: inactive; TROY NFkB inh: inactive; LGR2 inh: inactive; HSP90 refold inh: inactive

Results for C[C@H](CO)N1C[C@H](C)[C@@H](CN(C)Cc2ccc(Cl)c(Cl)c2)Oc2ccc(N(C)C)cc2CC1=O ?
LGR2 inh: inactive

Results for COc1ccc(C(=O)Nc2nc3c(s2)Cc2cc(OC)ccc2-3)cc1 ?
aDG glyco act: inactive; TWEAK-Fn14 inh: inactive; LMP1 NFkB inh: inactive; TROY NFkB inh: inactive; HSP90 refold inh: inactive

Results for CO[C@@H]1CN(C)C(=O)c2ccc(NC(=O)c3cc(C)on3)cc2OC[C@@H](C)NC[C@@H]1C ?
LGR2 inh: inactive

How did O=[N+]([O-])c1ccccc1-c1ccc(/C=N/n2cnnc2)o1 do in these assays?
aDG glyco act: inactive; TWEAK-Fn14 inh: inactive; LMP1 NFkB inh: inactive; TROY NFkB inh: inactive; HSP90 refold inh: inactive

Results for COc1ccc(C(=O)n2cnc3ccccc32)cc1 ?
aDG glyco act: inactive; TWEAK-Fn14 inh: 78; LMP1 NFkB inh: inactive; TROY NFkB inh: inactive; LGR2 inh: inactive; HSP90 refold inh: inactive

How did CN(C)c1ccc(N/C=C/C(=O)c2ccco2)cc1 do in these assays?
aDG glyco act: inactive; TWEAK-Fn14 inh: 86; LMP1 NFkB inh: inactive; TROY NFkB inh: inactive; HSP90 refold inh: inactive

What do the screens show for `Cc1ccc(C(=O)OC2OC(=O)C(Cl)=C2N2CCOCC2)cc1` (configuration not stated)?
aDG glyco act: inactive; TWEAK-Fn14 inh: 58; LMP1 NFkB inh: inactive; TROY NFkB inh: inactive; LGR2 inh: inactive; HSP90 refold inh: inactive

Results for COc1ccccc1NC(=O)N[C@@H]1C=C[C@@H](CC(=O)NCc2ccc(Cl)c(Cl)c2)O[C@H]1CO ?
LGR2 inh: inactive

What do the screens show for `C[C@@H]1CCCCO[C@@H](CN(C)S(=O)(=O)c2ccccc2)[C@@H](C)CN([C@@H](C)CO)C(=O)c2cc(NC(=O)Nc3ccc4c(c3)OCO4)ccc2O1`?
LGR2 inh: inactive

Results for COc1cc(/C=C2/CCC/C(=C\c3cc(O)c(OC)c(Cl)c3)C2=O)cc(Cl)c1O ?
aDG glyco act: inactive; TWEAK-Fn14 inh: inactive; LMP1 NFkB inh: inactive; TROY NFkB inh: 58; HSP90 refold inh: inactive

What do the screens show for `CC(=O)Oc1ccc2ccccc2c1C(NC(=O)Cc1ccccc1)c1ccc(Cl)cc1` (configuration not stated)?
aDG glyco act: inactive; TWEAK-Fn14 inh: 55; LMP1 NFkB inh: inactive; TROY NFkB inh: inactive; HSP90 refold inh: inactive

How did COc1cccc(N2CCN(CC(=O)C34CC5CC(CC(C5)C3)C4)CC2)c1 do in these assays?
aDG glyco act: inactive; TWEAK-Fn14 inh: inactive; LMP1 NFkB inh: inactive; TROY NFkB inh: inactive; HSP90 refold inh: inactive

How did CN(C)CCCN1C(=O)c2cccc3cccc(c23)C1=O do in these assays?
aDG glyco act: inactive; TWEAK-Fn14 inh: inactive; LMP1 NFkB inh: inactive; TROY NFkB inh: inactive; LGR2 inh: inactive; HSP90 refold inh: inactive

What do the screens show for `CCC1CSC(Nc2ccc(C(=O)/C=C/c3ccc(OC)c(OC)c3)cc2)=N1` (configuration not stated)?
aDG glyco act: inactive; TWEAK-Fn14 inh: 73.7; LMP1 NFkB inh: inactive; TROY NFkB inh: inactive; LGR2 inh: inactive; HSP90 refold inh: inactive

What do the screens show for `COc1cccc(S(=O)(=O)Nc2ccc3c(c2)[C@H]2C[C@@H](CC(=O)N(C)C)O[C@@H](CO)[C@H]2O3)c1`?
LGR2 inh: inactive

What do the screens show for `Oc1c(N=NC(=S)Nc2ccccc2F)c2ccccc2n1Cc1ccccc1`?
aDG glyco act: inactive; TWEAK-Fn14 inh: inactive; LMP1 NFkB inh: 45; TROY NFkB inh: inactive; LGR2 inh: inactive; HSP90 refold inh: inactive

How did O=C(O)c1ccc(COc2ccc(CO)cc2Cl)cc1 do in these assays?
aDG glyco act: inactive; TWEAK-Fn14 inh: inactive; LMP1 NFkB inh: inactive; TROY NFkB inh: inactive; HSP90 refold inh: inactive

Results for CC(C1CC1)N(Cc1ccccc1)C(=O)NC(=O)c1ccccc1 (configuration not stated) ?
aDG glyco act: inactive; TWEAK-Fn14 inh: inactive; LMP1 NFkB inh: inactive; TROY NFkB inh: inactive; LGR2 inh: inactive; HSP90 refold inh: inactive

How did CC1=Nc2cccc3cccc(c23)N1C do in these assays?
aDG glyco act: inactive; TWEAK-Fn14 inh: inactive; LMP1 NFkB inh: inactive; TROY NFkB inh: inactive; LGR2 inh: inactive; HSP90 refold inh: inactive

How did O=C1c2ccccc2S(=O)(=O)c2cc(N3CCOCC3)ccc21 do in these assays?
aDG glyco act: inactive; TWEAK-Fn14 inh: 71.1; LMP1 NFkB inh: inactive; TROY NFkB inh: inactive; LGR2 inh: inconclusive

What do the screens show for `CC(=O)NC(=O)c1ccc(-c2ccc(Cl)cc2)o1`?
aDG glyco act: inactive; TWEAK-Fn14 inh: inactive; LMP1 NFkB inh: inactive; TROY NFkB inh: inactive; HSP90 refold inh: inactive

How did CC(C)(C)OC(=O)N1CCC(NC(=O)c2nc[nH]c2C(=O)NCc2ccccc2)CC1 do in these assays?
aDG glyco act: inactive; TWEAK-Fn14 inh: inactive; LMP1 NFkB inh: inactive; TROY NFkB inh: inactive; LGR2 inh: inactive

How did CC1CCCC/C1=N\NC(=S)Nc1ccccc1 (configuration not stated) do in these assays?
aDG glyco act: inactive; TWEAK-Fn14 inh: inactive; LMP1 NFkB inh: inactive; TROY NFkB inh: inactive; LGR2 inh: inactive; HSP90 refold inh: inactive

What do the screens show for `CC(C)n1cc(CN2CCCC(CO)(Cc3cccc(Cl)c3)C2)cn1` (configuration not stated)?
aDG glyco act: inactive; TWEAK-Fn14 inh: inactive; LMP1 NFkB inh: inactive; TROY NFkB inh: 50.9; LGR2 inh: inactive; HSP90 refold inh: inactive

How did CO[C@H]1CN(C)C(=O)c2cccc(C#N)c2OC[C@@H]2O[C@H](CC[C@H]2OC)CCN(C)C(=O)[C@H]1C do in these assays?
LGR2 inh: inactive

Results for Cc1ccc(-c2csc(NC(=O)c3ccc4c(=O)n5c(nc4c3)CCCCC5)n2)cc1 ?
aDG glyco act: inactive; TWEAK-Fn14 inh: 70.1; LMP1 NFkB inh: inactive; TROY NFkB inh: inactive; LGR2 inh: inactive; HSP90 refold inh: inactive

Results for COc1ccc(CNC(=O)c2sc(=O)n(Cc3ccc(-c4ccccc4)cc3)c2C)cc1OC ?
aDG glyco act: inactive; TWEAK-Fn14 inh: 60.6; TROY NFkB inh: inactive; LGR2 inh: inactive
